This is part of a sample that, as a whole, favours compounds with a hit. Of some 83,000 tested, about 20% had one in any assay.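 How to read the values: 0–100, growth inhibition (40 = 60% inhibited); 0, no net growth; -100 to 0, cell death (-40 = 40% of starting cells died; -100 = all dead).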 A number with no mark means an inactive call. Calls of active or inactive are those of the source.
Each molecule was assayed on A498 renal (assay: NCI-60 one-dose screen, 48 h (100 = growth as untreated, 0 = no growth, -100 = all killed)). Conditions: 10 µM unless noted.
Experimental: Growth inhibition of the A498 human tumor cell line is measured as a screen for anti-cancer activity. Cells are grown in 96 well plates and exposed to the test compound for 48 hours. Compounds are tested at a single concentration, which is 10^-5 M for most compounds. The reported endpoint is percent growth (GI% or GIPRCNT), where numbers from 0 - 100% represent growth inhibition, and numbers from -100% - 0 represent cell death. For example, a value of 40 represents 60% growth inhibition. A value of 0 means no net growth occurred over the course of the experiment. A value of -40 indicates 40% of cells at the beginning of the experiment died by the end of the experiment. A value of -100 means all cells are dead at the end of the experiment.
NCI-60 Human Tumor Cell Lines Screen was performed using the standard one-dose NCI protocol, which is described in more detail at https://dtp.cancer.gov/discovery_development/nci-60/default.htm.
Compounds with GIPRCNT values below 10 were considered active. Activity score was based on GIPRCNT using the following formula: […]
Score is 0 for GIPRCNT values of 100 or above, 50 for GIPRCNT values of 0, and 100 for GIPRCNT values of -100.

SMILES | growth
COc1cc(/C=C/C(=O)C(C(=O)/C=C/c2ccc(OC(=O)CCNc3nnc(C)s3)c(OC)c2)C(=O)CCNc2nnc(C)s2)ccc1OC(=O)CCNc1nnc(C)s1 | 49.7%
CCOC(=O)c1sc(NC(=O)COc2cccc(/C=C3\CCc4cc(OC)ccc4C3=O)c2)nc1C | 85.8%
CCN(CC)CCNCC(=O)Oc1ccc(/C=C/C(=O)CC(=O)/C=C/c2ccc(OC(=O)CNCCN(CC)CC)c(OC)c2)cc1OC | 51%
CC(C)CC1NC(=O)C(CCCN)NC(=O)C(C(C)C)NC(=O)C2CCCN2C(=O)C(Cc2ccccc2)NC(=O)C(CC(C)C)NC(=O)C(CCCN)NC(=O)C(C(C)C)NC(=O)C2CCCN2C(=O)C(Cc2ccccc2)NC1=O (stereo not given) | -70.1% (active)
Nc1nc2c(c(=O)[nH]1)C1(C(=O)Nc3ccccc31)c1c(nc(N)[nH]c1=O)N2 | 108%
Cc1ccc2nc3c(n2c1)C(=O)C(=O)c1ccccc1-3 | -96.4% (active)
Cc1cc2c(cc1C)[n+](Cc1ccc3ccccc3c1)cn2Cc1ccc2ccccc2c1 | -68% (active)
COc1ccc2nc(N/N=C(\C)c3ccccn3)cc(C)c2c1 | -64.5% (active)
O=C1Nc2ccc(Cl)cc2[C@@](C#CC2CC2)(C(F)(F)F)O1 | 106%
NS(=O)(=O)c1cc2c(cc1Cl)NC=NS2(=O)=O | 110%
Cc1ccc(C2=Nc3c(ccc4c(C)c(C)c(=O)oc34)OC2)cc1 | 110%
COc1c(O)cc2c(c1CC=C(C)C)OC(=O)c1c(cc(O)c(CC=C(C)C)c1O)O2 | 116%
N#Cc1c(NC(=O)c2ccco2)[n+]([O-])c2ccccc2[n+]1[O-] | 117%
N#Cc1c(NC(=O)c2ccco2)[n+]([O-])c2cc(Cl)c(Cl)cc2[n+]1[O-] | 109%
C[C@H](C(=O)N[C@@H](Cc1ccc(-c2ccccc2)cc1)C(=O)NC1CC(C)(C)N(C)C(C)(C)C1)c1ccc(-c2ccccc2)c(F)c1 | -18.2% (active)
COc1cc(Cl)cc(-c2nn(-c3cccc(NC(=O)c4cc(C(F)(F)F)cc(C(F)(F)F)c4)c3)cc2-c2ccncc2)c1 | -1.74% (active)
CC(=O)[C@H]1CC[C@H]2[C@@H]3C[C@H](C)C4=CC(=O)CC[C@]4(C)[C@H]3C(=O)C[C@]12C | 74%
COc1ccc(/C=C/C(=O)c2cccc(NS(C)(=O)=O)c2)cc1 | 101%
BrC1CC(Br)c2c1c1c(c3c2C(Br)CC3Br)C(Br)CC1Br (stereo not given) | 117%
Cc1ccc(-c2cc(-c3ccccc3)n(-c3ccccc3)n2)cc1 | 92.1%

SMILES | growth
O=C(Nc1ccccc1OC(=O)c1ccccc1)c1ccccc1 | 81.4%
CC(=O)N1N=C(c2ccc(Cl)cc2)CC1c1c(C)nn(-c2ccccc2)c1N(C)Cc1ccccc1 (stereo not given) | 71.6%
COc1ccc(-c2c3c(N)nc(-c4ccncc4)nc3nc3c2c(C)nn3-c2ccccc2)cc1 | 73.2%
COc1ccc(N2CCN(CC(=O)N3CCN(c4nnc(-c5ccc(Cl)cc5)c(-c5ccc(Cl)cc5)n4)CC3)CC2)cc1 | 38.1%
CCOC(=O)C(C(=O)OCC)C1CCCCC1 | 107%
COc1ccc(C2CC(c3ccc4c(c3)OCO4)=NN2C=O)cc1 (stereo not given) | 91.2%
C[C@@H]1CN(c2nc3c(cc2F)c(=O)c(C(=O)O)cn3C(C)(C)C)C[C@H](C)N1 | 107%
NS(=O)(=O)c1cc(C2(O)NC(=O)c3ccccc32)ccc1Cl (stereo not given) | 129%
COC(=O)C1CCN(S(=O)(=O)c2ccc(-c3ccccc3)cc2)CC1 | 125%
CCOC(=O)C1=CCC(n2cc(C)c(=O)[nH]c2=O)O1 (stereo not given) | 121%
Clc1ccc(C2=NN(c3ccc(Cl)cc3)C(c3cccc(Nc4ccnc5cc(Cl)ccc45)c3)C2)cc1 (stereo not given) | 89.3%
COc1ccc2c(c1)[n+](=O)c(C(=O)/C=C/c1cc(OC)c(OC)c(OC)c1)c(C)n2[O-] | 77.1%
COc1ccc2cc(C3=CC(=O)CCC3)ccc2c1 | -87.9% (active)
CSc1nc2nc3c(c(-c4ccc(C)cc4)c2c(=O)[nH]1)CN(C)C/C3=C\c1ccc(C)cc1 | 85.6%
CC1=C([Se]CC(OC(=O)[C@@H](CSSC(C)(C)C)NC(=O)C(C)(C)C)C(=O)NCCCCCC(=O)OCc2ccccc2)C(=O)c2ccccc2C1=O (stereo not given in full) | -5.18% (active)
N#CC(C#N)C(C#N)C#N | 99%
CCOC(=O)c1cc2oc(/C=C/c3cc(=O)c4cc(Cl)ccc4o3)cc2[nH]1 | 115%
Cc1cc(C)nc(NS(=O)(=O)c2ccc(Nc3nc4nc(SCc5ccccc5)nc(-c5ccc(O)cc5)c4c(=O)[nH]3)cc2)n1 | 90.7%
CN1C(=O)C(C2=NN(C=O)C(c3ccc(F)cc3)C2)C(=O)N(C)C1=O (stereo not given) | 96.7%
O=[N+]([O-])c1ccc(N=Nc2c(Cl)cc(O)cc2Cl)cc1 | -26.4% (active)

From PubChem BioAssay (NCI)
